In the library only some 1.2% were active in any assay of this set; here they are far more common.
CtBP-E1A blk: qHTS Assay for Inhibitors of the CtBP/E1A Interaction. CtBP / adenovirus E1A interaction (AlphaScreen). AlphaScreen GST-E1A/His-CtBP binding, 1536-well; hits give low values. activity change, % (concentration not given with the values). actives 0.49% (n = 340,000). AID 651724, 2012; in the data active means activity change below about -65%; inconclusive means mostly about -30% to -63%
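Protein mix (5X: 125 nM each GST-E1A, His-CtBP) was incubated with pinned compound 2 h at 37 deg C in dark, in 50 mM Tris pH 8.0 buffer with 300 mM NaCl. Glutathione donor and nickel acceptor beads followed; AlphaScreen signal read after 1 h.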
L3MBTL1 block: qHTS Assay for the Inhibitors of L3MBTL1 | Lethal(3)malignant brain tumor-like protein 1 (Homo sapiens), Q9Y468 | AlphaScreen L3MBTL1–H3K9me1 peptide binding | Potency, µM (series often up to 57.1 µM), without a hit: at the top dose activity, negative = inhibition, usual class: inhibitors | actives 0.66% (n = 230,000); further: potency means the concentration at half of the fitted maximal effect; nearly all actives have a fitted effect of over 60% in size
Target sequence (Q9Y468 whole entry, looked up): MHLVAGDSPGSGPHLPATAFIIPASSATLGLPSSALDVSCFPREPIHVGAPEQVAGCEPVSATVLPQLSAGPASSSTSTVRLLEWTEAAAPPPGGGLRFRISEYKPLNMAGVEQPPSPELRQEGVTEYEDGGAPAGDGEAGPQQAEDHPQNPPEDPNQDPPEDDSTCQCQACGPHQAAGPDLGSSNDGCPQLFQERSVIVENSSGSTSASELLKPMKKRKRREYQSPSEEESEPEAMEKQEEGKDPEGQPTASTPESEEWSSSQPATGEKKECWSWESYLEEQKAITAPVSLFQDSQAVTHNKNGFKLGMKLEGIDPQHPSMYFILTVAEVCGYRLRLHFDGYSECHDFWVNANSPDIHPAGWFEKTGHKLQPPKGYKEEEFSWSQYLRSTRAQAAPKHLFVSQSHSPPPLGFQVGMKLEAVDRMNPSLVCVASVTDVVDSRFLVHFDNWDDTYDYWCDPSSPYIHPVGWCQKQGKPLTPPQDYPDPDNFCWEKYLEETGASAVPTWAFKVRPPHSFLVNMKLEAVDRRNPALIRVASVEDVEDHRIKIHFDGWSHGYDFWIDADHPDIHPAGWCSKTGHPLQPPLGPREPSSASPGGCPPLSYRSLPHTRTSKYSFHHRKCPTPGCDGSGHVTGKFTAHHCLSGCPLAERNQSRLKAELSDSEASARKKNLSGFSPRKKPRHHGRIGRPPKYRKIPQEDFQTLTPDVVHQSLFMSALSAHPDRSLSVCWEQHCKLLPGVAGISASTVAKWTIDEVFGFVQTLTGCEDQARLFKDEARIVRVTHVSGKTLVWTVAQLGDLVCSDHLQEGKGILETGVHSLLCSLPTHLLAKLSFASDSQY
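Read-out is AlphaScreen signal from streptavidin donor and nickel chelate acceptor beads (10 ug/mL final each) bridging L3MBTL1 (50 nM) and biotinylated K9-monomethylated H3(1-15) peptide (75 nM), after 30 min compound exposure at room temperature.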
Six1-Eya2 blk: qHTS Assay for Inhibitors of the Six1/Eya2 Interaction | activity change, % (concentration not given with the values) | AlphaScreen GST-Six1/His-Eya2 binding, biochemical; hits give low values | actives 0.56% (n = 360,000) | Homeobox protein SIX1 (Homo sapiens) + Protein phosphatase EYA2 (Homo sapiens), …; in the data active means activity change below about -65%; inconclusive means mostly about -30% to -63%
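Six1/Eya2 binding was read as AlphaScreen signal after compounds were pinned into GST-Six1 plus His-tagged Eya2 (5X stock 250/500 nM) in pH 8.0 Tris/NaCl/TCEP buffer, beads added, then incubated 1 h, 37 C, dark.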
uPA generation: qHTS for Inhibitors of Cell Surface uPA Generation | cell surface uPA generation assay, qHTS | Potency, µM (series often up to 38.3 µM), for inactives: top-dose activity change, negative = inhibition, most hits filed as inhibitors | actives 0.31% (n = 330,000); active means well fitted inhibition curve with a large enough effect; inconclusive means small, poorly fitted or top-dose-only effect; inactive means no such curve, though single readings can be large or run the other way; tested in mouse RAW 264.7 cells; further: potency means the concentration at half of the fitted maximal effect; nearly all actives have a fitted effect of over 55% in size
Eya2 inh: qHTS Assay for Inhibitors of the Phosphatase Activity of Eya2; actives 0.006% (n = 330,000); Protein phosphatase EYA2 (Homo sapiens), O00167; recombinant Eya2, OMFP fluorescence dephosphorylation (OMFP is methylfluorescein phosphate); Potency, µM (top dose mostly 76.9 µM), for the others: at the top dose activity, negative = inhibition, actives largely listed as inhibitors; further: potency means the concentration at half of the fitted maximal effect
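Eya2 (0.2 uM) preincubated 10 min at ambient with compound, then OMFP substrate added at 50 uM; 10 min reaction in 50 mM HEPES pH 7.5, 50 mM NaCl, 5 uM MgCl2, 0.05% BSA, 1 mM DTT. Fluorescence read at Ex 485/Em 525 nm.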
USP2a inh: qHTS Assay for Inhibitors of Ubiquitin-specific Protease USP2a Using CHOP2 as the Reporter. Potency, µM (highest dose often 38.3 µM), inactives show at the highest dose activity change, negative = inhibition, hits mostly inhibitors. USP2 core, Ub-CHOP2 coupled fluorogenic reporter, 485/531. actives 0.01% (n = 330,000). Ubiquitin carboxyl-terminal hydrolase 2 (Homo sapiens), O75604. AID 463254, 2010;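 further: potency means the concentration at half of the fitted maximal effect; plate controls were DMSO wells for no effect and full inhibition by NEM control for full effect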
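Cell-free coupled assay: 10nM USP2 core preincubated 30min RT with compound in Tris-HCl pH 8.0/CaCl2/CHAPS buffer, then 25nM Ub-CHOP2 and 25nM reporter substrate; fluorescence (Ex 485/Em 531) read after 60min RT, normalized to NEM inhibition, concentration-response curves fitted.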
Starred values were filed as active, the others as inactive; u = inconclusive; x = not tested or not shown. Unless noted, the call rests on the fitted dose curve; in most records, active means well fitted curve in the direction sought with a large enough effect; inconclusive means small, poorly fitted or top-dose-only effect, or another doubt; inactive means no such curve, though single readings can be large; an effect the other way counts as inactive or inconclusive. Unless noted, on the % scale 0 is the no-effect control and ±100 the full control effect.

SMILES	CtBP-E1A blk	L3MBTL1 block	Six1-Eya2 blk	uPA generation	Eya2 inh	USP2a inh
COc1cc([N+](=O)[O-])cc(/C=N/NC(=O)c2cc(C)nc3ccccc23)c1O	-83.5*	u	-93.1*	u	5.5%	-10.3%
CCOC(=O)c1c(N)sc(C(=O)Nc2ccccc2)c1C	x	-1.3%	5.0	7.94µM*	-3.2%	0.2%
O=C1CSC(=S)N1N=Cc1ccccc1O	-1.9	x	-90.2*	2.7%	x	x
NC1=NC(=O)/C(=C\c2ccc(O)c([N+](=O)[O-])c2)S1	-82.1*	0.4%	-76.1*	1.5%	3.1%	-0.6%
COc1cc(C(Nc2ccccn2)c2ccc3ccc(C)nc3c2O)cc(OC)c1O (centres undefined)	-6.0	-11.3%	u	-5.2%	9.5%	0.6%
COc1cc(C(=O)N/N=C(\C)c2ccccn2)cc(OC)c1OC	-4.4	x	-8.2	-1.9%	9.6%	3.8%
Oc1ccccc1C(Nc1nccs1)c1ccc2cccnc2c1O (centres undefined)	-93.4*	u	-77.1*	4.8%	0.8%	0.3%
Cc1ccc(/C=N/N(C)C2=NS(=O)(=O)c3ccccc32)cc1	-11.2	x	-22.2	-1.3%	-15.8%	0.0%
Fc1ccc2nc3c(nc2c1)CCCC3	7.9	x	2.3	0.6%	-2.4%	3.4%
O=C(NCC1CCCO1)c1cc(-c2ccccc2F)no1 (centres undefined)	x	x	3.4	u	7.9%	0.3%
CC(C)(C)NC(=O)CCN(/N=C/c1ccc([N+](=O)[O-])o1)C1=NS(=O)(=O)c2ccccc21	-74.1*	-3.7%	-87.5*	-16.8%	-17.5%	8.7%
O=C(NCc1cccnc1)c1cccc(NS(=O)(=O)c2ccc(Br)cc2)c1	-6.4	-5.1%	-4.2	-19.7%	15.9%	2.9%
Clc1cccc(-c2ccc(CNCc3ccccn3)o2)c1	x	22.4µM*	-16.3	-5.6%	1.4%	-8.7%
CCOC(=O)c1[nH]c(C)c(C(=O)Nc2ccc(C)c(C)c2)c1C	-1.6	5.4%	0.8	u	-20.9%	-1.1%
COc1cc(/C=C(\C#N)c2nc3ccc(C)cc3[nH]2)c([N+](=O)[O-])cc1OC	-15.7	-7.9%	-10.4	4.0%	9.5%	4.0%
COCCN(C(=O)CCCc1nc2ccccc2s1)c1c(N)n(CC(C)C)c(=O)[nH]c1=O	3.4	-1.9%	-1.8	13.7%	10.2%	1.4%
NC(=O)C1CCN(C2=C(NS(=O)(=O)c3ccc(Cl)cc3)C(=O)c3ccccc3C2=O)CC1	x	u	-25.2	-10.6%	-22.8%	0.5%
C=CCN=c1scc(-c2ccco2)n1/N=C/c1ccc(O)c(O)c1O	-77.8*	17.8µM*	-66.5*	-5.2%	1.7%	0.0%
COc1ccc(C2=Nn3c(nnc3-c3cccnc3)SC2)cc1OC	-76.7*	-9.8%	-69.0*	x	9.4%	0.3%
COc1cc(/C=N/N(CCO)C2=NS(=O)(=O)c3ccccc32)cc(OC)c1OC	-90.4*	x	-65.5*	2.3%	3.6%	-1.4%
Fc1ccccc1-c1ccc(/C=N/Nc2nc3ccccc3[nH]2)o1	x	-2.4%	0.6	3.98µM*	-10.4%	-1.8%
CN1C2C=CC(=O)C1C1C(=O)N(c3ccccc3)C(=O)C12 (centres undefined)	10.5	x	0.3	x	x	x
COc1ccc(CC(=O)NNC(=O)CCc2ccccc2)cc1OC	3.9	x	-0.7	-1.4%	6.2%	-0.2%
Cc1ccc(S(=O)(=O)N(C)C)cc1NC(=O)COC(=O)C1CC(=O)N(c2ccc3c(c2)OCCO3)C1 (centres undefined)	0.7	-8.9%	-2.1	-4.5%	-15.3%	1.9%
CCCCNc1c(-c2ccccn2)nc2nc(C)cc(C)n12	u	x	-87.8*	x	x	x
SMILES	CtBP-E1A blk	L3MBTL1 block	Six1-Eya2 blk	uPA generation	Eya2 inh	USP2a inh
NC1=NC(=Nc2cccc(S(N)(=O)=O)c2)c2ccccc21	x	7.6%	-3.4	-8.1%	-4.3%	-0.4%
CS(=O)(=O)c1ccc(Nc2nc(C(N)c3ccccc3Cl)cs2)cc1 (centres undefined)	0.0	x	0.0	x	x	x
CS(=O)(=O)Nc1ccc(N2CCN(c3ccc(C(F)(F)F)cn3)CC2)nc1	-2.3	-8.1%	0.2	-3.7%	-6.0%	1.6%
Cc1cc(C(=O)OCC(=O)c2cccc([N+](=O)[O-])c2)c2cccc(C)c2n1	8.5	-10.9%	-2.7	7.3%	u	11.2µM*
CCCCn1c(N)c(N(CCOC)C(=O)CCNC(=O)c2ccccc2Cl)c(=O)[nH]c1=O	6.5	x	3.3	5.1%	-5.7%	0.2%
Cc1ccc(-n2nc3c(=O)n(CC(=O)NC4CCCCC4)nc(C)c3c2C)cc1	x	x	0.3	1.7%	3.4%	2.5%
Clc1nc(-c2ccccc2)ncc1Oc1ccccc1	x	x	38.0	13.0%	x	x
COc1cc(/C=N/NC(=O)c2sc(N)c(C#N)c2C)ccc1O	-82.8*	-1.7%	-71.4*	8.2%	-18.6%	-1.2%
CCOC(=O)Cc1cc(=O)n(-c2nc3ccccc3s2)[nH]1	-14.0	28.2µM*	-14.6	2.6%	10.5%	-0.8%
CC1CCCC(NC(=O)c2ccc(COc3ccccc3)o2)C1C (centres undefined)	2.1	x	0.7	5.4%	-17.8%	-1.8%
CC(C)CNc1ncnc2c1ncn2[C@H]1CN(CCc2ccccc2)C[C@@H](CO)O1	0.4	x	5.6	x	x	x
CCSc1ncc(Cl)c(C(=O)Nc2ccc(S(=O)(=O)Nc3ncccn3)cc2)n1	2.5	x	9.7	2.4%	-1.0%	1.8%
Cc1cc(C)c2nc(NNC(=O)c3ccc(S(=O)(=O)N4CCCC(C)C4)cc3)sc2c1 (centres undefined)	-21.9	u	15.2	5.62µM*	-2.7%	-2.0%
O=C(N/N=C/c1ccc([N+](=O)[O-])o1)c1cc2c(ccc3ccccc32)o1	4.4	6.31µM*	-5.7	u	-5.9%	-3.9%
Cc1cc(NC(=O)CSc2nnc(CNC(=O)c3cccc(C(F)(F)F)c3)o2)no1	-78.4*	x	-72.2*	-0.5%	4.6%	-1.0%
c1ccc(N2CCN(c3nc(-c4ccccn4)nc4ccccc34)CC2)cc1	-71.1*	u	-67.3*	2.9%	13.0%	0.8%
Nc1ccccc1C(=O)N=Nc1[nH]c(N)c2ccccc12	-87.1*	u	-76.2*	-11.9%	-9.0%	-0.4%

From PubChem
